{"source": "PubChem BioAssay"}
{"target": "Carbonic anhydrase 2 (Homo sapiens) (UniProt P00918)", "assay": "compounds binding carbonic anhydrase 2 – biochemical, small-molecule microarray, Alexa647-labelled CAII, profiling panel (AID 1122)", "conditions": "CAII-A647 binding fluorescence, higher = more signal"}
{"compound": "CCN(CC)c1ccc(N2CC=CC34O[C@@H]5C=CCOC(=O)[C@@H]5[C@H]3C(=O)N(CCO)[C@@H]4C2=O)cc1", "note": "(stereo not given in full)", "composite z-score": 0.913}
{"compound": "CCOC(=O)C1=CC[C@@H](c2ccccc2)N(S(=O)(=O)C[Si](C)(C)C)[C@H]1c1ccccc1", "composite z-score": 0.605}
{"compound": "CN(C)CCCC[C@@H]1NC(=O)[C@@H]2C[C@H](C(=O)NCc3ccc(F)cc3)[C@H](c3ccc(O)cc3)N2C1=O", "composite z-score": 0.609}
{"compound": "C=CCOC(=O)[C@H]1[C@@H]2C(=O)O[C@@H](c3ccccc3)[C@@H](c3ccccc3)N2[C@@H](c2ccc(OCCOC(=O)[C@@H]3C[C@@H]4C(=O)N[C@@H](CC(C)C)C(=O)N4[C@@H]3c3ccc(O)cc3)cc2)[C@]12C(=O)Nc1ccc(I)cc12", "composite z-score": 0.668}
{"compound": "COCCCNC(=O)[C@@H]1c2ccccc2C(=O)N(C2CCCCC2)[C@H]1c1ccc(CO)cc1", "composite z-score": 0.471}
{"compound": "CN(C)CCCC[C@@H]1NC(=O)[C@H]2C[C@@H](C(=O)NCc3ccc(F)cc3)[C@@H](c3ccc(O)cc3)N2C1=O", "composite z-score": 0.757}
{"compound": "COc1ccc(C#Cc2ccc3c(c2)[C@]2(C(=O)N3)[C@H](C(=O)Nc3nc4ccccc4s3)[C@H]3C(=O)O[C@H](c4ccccc4)[C@H](c4ccccc4)N3[C@@H]2c2ccc(OCCO)cc2)cc1", "composite z-score": 0.622}
{"compound": "C=CCC(OC(C)=O)[C@@H]1[C@@H](N(Cc2ccc(-c3cccc(C(F)(F)F)c3)o2)C(=O)c2cccc3ccccc23)c2cc(OCCCO)ccc2N1C(=O)c1ccc2ccccc2n1", "note": "(stereo not given in full)", "composite z-score": -0.162}
{"compound": "C[N+](C)(C)CCCC[C@@H]1NC(=O)[C@H]2C[C@@H](C(=O)NCCCCCNC(=O)CS)[C@@H](c3ccc(O)cc3)N2C1=O", "composite z-score": 0.678}
{"compound": "C=CCC(OC(C)=O)[C@@H]1[C@@H](N(Cc2cccc3ccccc23)C(=O)c2cccc3ccccc23)c2cc(OCCCO)ccc2N1C(=O)Cc1ccc2ccccc2c1", "note": "(stereo not given in full)", "composite z-score": -0.272}
{"compound": "COc1ccc(C(O)C2C=CC3C(=O)N(C)C(=O)C3N2Nc2ccc([N+](=O)[O-])cc2[N+](=O)[O-])cc1OCc1ccccc1", "note": "(stereo not given)", "composite z-score": 0.633}
{"compound": "COCCOC(=O)N1C(=O)[C@@]2(c3cc(C#CCC(C(=O)OC)C(=O)OC)ccc31)[C@H](C(=O)N1CCc3cc(OC)c(OC)cc3C1)[C@H]1C(=O)O[C@H](c3ccccc3)[C@H](c3ccccc3)N1[C@@H]2c1ccc(O)cc1", "composite z-score": 0.213}
{"compound": "C=CCNC(=O)[C@@H]1[C@H]2C(=O)O[C@H](c3ccccc3)[C@H](c3ccccc3)N2[C@H](c2ccc(O)cc2)[C@@]12C(=O)Nc1ccc(C#CC3(O)CCCCCC3)cc12", "composite z-score": 0.653}
{"compound": "COCCOC(=O)N1C(=O)[C@@]2(c3ccccc31)[C@H](C(=O)N1CCCCCCC1)[C@H]1C(=O)O[C@H](c3ccccc3)[C@H](c3ccccc3)N1[C@@H]2c1ccc(O)cc1", "composite z-score": 0.608}
{"compound": "N#Cc1ccc(C(O)C2C=CC3C(=O)NC(=O)C3N2Nc2ccccn2)cc1", "note": "(stereo not given)", "composite z-score": 0.854}
{"compound": "CC(C)C[C@H]1NC(=O)[C@@]23C(=O)N[C@@H](Cc4ccccc4)C2[C@H](C)[C@@]2(C)O[C@H]2C3/C=C/C/C=C\\CNC(=O)[C@@H]2CCCN2C1=O", "note": "(stereo not given in full)", "composite z-score": 0.725}
{"compound": "CCCC[C@@H]1C[C@H]1[C@@H](NC(=O)Cc1ccccc1)c1ccc(Cl)cc1", "composite z-score": 0.69}
{"compound": "NC(=O)N1C(=O)C2C(C1=O)C1C=C(CCCO)C2C(c2ccc(CN3CCCC3)cc2)N1Cc1cccc(OC(F)(F)F)c1", "note": "(stereo not given)", "composite z-score": 0.203}
{"compound": "CCOC(=O)C[C@H]1[C@H](OC(=O)c2ccc(C(=O)c3ccccc3)cc2)[C@@H](NC(=O)c2ccc3ccccc3c2)c2cc(OCCCO)ccc2N1C(=O)c1ccc2ccccc2n1", "composite z-score": 0.342}
{"compound": "O=C1NC(=O)C2C1C=CC(C(O)c1ccc(F)cc1)N2Nc1ccccn1", "note": "(stereo not given)", "composite z-score": 0.831}
{"compound": "COc1ccc([Si](C)(C)[C@H]2[C@H](CC(=O)N3Cc4ccccc4C[C@H]3CO)O[C@@]3(C(=O)N(Cc4cccc(N5C(=O)c6cccc7cccc5c67)c4)c4ccccc43)[C@@H]2C)cc1", "composite z-score": 0.295}
{"compound": "COC(=O)[C@@]1(Cc2ccccc2)[C@@H]2[C@@H](CC(=O)[C@H]2CC(=O)C(=O)N(C)C)CN1C(=O)c1ccccc1", "composite z-score": 0.838}
{"compound": "COC(=O)[C@]1(CO)N=C(c2ccc(OCCCO)cc2)O[C@@H]1c1ccccc1CN=[N+]=[N-]", "composite z-score": 0.7}
{"compound": "CC(C)CNC(=O)[C@@H]1c2ccccc2C(=O)N(C(C)C)[C@H]1c1ccc(CO)cc1", "composite z-score": 0.757}
{"compound": "Cc1c(NC(=O)/C(C#N)=C/c2ccc(Cl)cc2)c(=O)n(-c2ccccc2)n1C", "composite z-score": 0.229}
{"compound": "O=C1c2ccccc2[C@](Cc2ccccc2I)(C(=O)O)[C@H](c2ccc(CO)cc2)N1Cc1ccccc1", "composite z-score": 0.729}
{"compound": "CCC[C@@H]1C=C(C(=O)OCC)[C@H](c2ccccc2)N1S(=O)(=O)c1ccc(C)cc1", "composite z-score": 0.214}
{"compound": "COCCOC(=O)N1C(=O)[C@@]2(c3cc(C#CCC(C(=O)OC)C(=O)OC)ccc31)[C@H](c1ccc(OCCO)cc1)N1[C@H](c3ccccc3)[C@H](c3ccccc3)OC(=O)[C@H]1[C@@H]2C(=O)N1CCCCCCC1", "composite z-score": 0.604}
{"compound": "CCOC(=O)C[C@H]1[C@H](OC(=O)c2ccc(-c3ccccc3)cc2)[C@@H](NC(=O)CC(C)C)c2cc(OCCCO)ccc2N1C(=O)Cc1ccc(OC)cc1", "composite z-score": -0.0667}
{"compound": "COCCOC(=O)N1C(=O)[C@@]2(c3cc(C#CCC(C(=O)OC)C(=O)OC)ccc31)[C@H](C(N)=O)[C@H]1C(=O)O[C@H](c3ccccc3)[C@H](c3ccccc3)N1[C@@H]2c1ccc(OCCO)cc1", "composite z-score": 0.565}
{"compound": "C=CCC(OC(C)=O)[C@@H]1[C@@H](N(Cc2ccc(-c3cccc(C(F)(F)F)c3)o2)C(=O)c2cccc3ccccc23)c2cc(OCCCO)ccc2N1C(=O)c1ccc2ccccc2c1", "note": "(stereo not given in full)", "composite z-score": 0.0138}
{"compound": "COC(=O)[C@@]1(Cc2ccccc2)[C@H]2c3cc(C(=O)N4CCCC4)n(Cc4ccc(C(F)(F)F)nc4)c3C[C@H]2CN1C(=O)c1ccccc1", "composite z-score": 0.478}
{"compound": "C=CC[C@@]1(C(=O)O)N=C(c2ccc(OCCCO)cc2)O[C@@H]1c1ccccc1CN=[N+]=[N-]", "composite z-score": 0.596}
{"compound": "COc1ccc([Si](C)(C)[C@H]2[C@H](CCn3cc([C@H](O)c4ccccc4)nn3)O[C@@]3(C(=O)N(C)c4c(Br)cc(C)cc43)[C@@H]2C)cc1", "composite z-score": -0.149}
{"compound": "CC1(C)OC[C@@]23C=C(Br)[C@@H](C[C@H]12)[C@@]1(CO1)C3=O", "composite z-score": -0.0169}
